Experimental findings from PubChem BioAssay (NCI) are described below.

Each structure is given as a SMILES string. The panel holds about 83,000 compounds, 20% with a hit somewhere; the sample as a whole holds those more often.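 The test compound was applied at a single concentration to cells in 96-well plates for 48 hours, and percent growth was recorded.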 Unmarked numbers belong to inactive results. The source made the active and inactive calls. How the source made its calls: active means growth percent below 10; inactive means the rest.

Assay in all cases: NCI-60 one-dose screen, 48 h (100 = growth as untreated, 0 = no growth, -100 = all killed)
Common to all, as to conditions: 10 µM unless noted

Test [1] deals with SK-MEL-2 melanoma.
Test [2] deals with EKVX NSCLC.
Test [3] concerns SN12C renal.
Test [4] relates to UO-31 renal.
Test [5] has as its system TK-10 renal.
For test [6], the system named is ACHN renal.
In test [7] the test system is CAKI-1 renal.
The test system of test [8] is CCRF-CEM leukemia.
Test [9] has as its system MOLT-4 leukemia.
Test [10] relates to A498 renal.

For `Cc1ccc(/C=C2\CNC/C(=C\c3ccc(C)cc3)C2=O)cc1`, the growth in test [1] is 61%; in test [2], -67.4% (active); in test [3] it was -61.3% (active); in test [4], -81.2% (active); in test [5] it was 16.9%; in test [6], -82.5% (active). The growth was -44.1% (active) in [7], -3.56% (active) in test [8] and -11.4% (active) in test [9].
In the case of `CN(C)c1ccc(C(=C2C=CC(=[N+](C)C)C=C2)c2ccc(N(C)C)cc2)cc1`, the growth in [1] was -57.8% (active); in test [2], -44% (active); in test [3], -67% (active); in test [4], -97.9% (active); in test [6], -95.9% (active); in test [7], -27.5% (active). Besides, the growth was -91% (active) in test [10], -16.6% (active) in test [8] and -11.4% (active) in test [9].
On to `COC(=O)c1cc([N+](=O)[O-])cc([N+](=O)[O-])c1Cl`, for which the growth in test [1] is 87.4%; in [2], 98.1%; in test [3], 99.8%; in test [4], 79.1%; in test [5] it was -41.3% (active); in test [6] it was 15.6%. Besides, the growth was 29.8% in test [8] and 26.6% in test [9].
On to `O=C1C(=O)c2cccnc2-c2ncccc21`, for which the growth was -11.1% (active) in test [1]; -49.7% (active) in [2]; -71.3% (active) in test [4]; -24% (active) in test [5]; -69.4% (active) in test [6]; -29.4% (active) in test [7]. Further, the growth in test [10] is -39.4% (active); in test [8], -32.6% (active); in test [9] it was -45.1% (active).
With `O=C(CBr)c1ccc(OC(=O)c2ccccc2)cc1`, the growth in [1] was 111%; in [2], 118%; in test [3], 103%; in test [5], 117%; in [6], 97.5%; in test [7], 100%. The growth in [10] is 74.4%; in test [8], 67.6%; in test [9] it was 95.3%.
With `C/C=C/c1cc2c(c(=O)o1)C(=O)[C@@H](O)[C@H](C)O2`, the growth is 72.9% in test [1]; 95% in [2]; 0.0978% (active) in test [4]; 5.77% (active) in [5]; 26.3% in [6]; 43.3% in test [7]. In addition, the growth in test [10] was 125%; in test [8], -17.5% (active); in test [9], 43.6%.
`CCOC(=O)c1c(C)[nH]c2ccc(O)cc12`: the growth in test [1] was 97.9%; in test [2], 98.3%; in [4], 72.3%; in test [5] it was 128%; in [6] it was 110%; in [7], 97.8%. Besides, the growth in test [10] was 111%; in test [8], 77.5%; in test [9] it was 105%.
As for `CCCCCCC1N=C(N)N=C(N)N1c1cccc(Cl)c1` (centres undefined), the growth was 82.9% in [1]; 76.8% in [2]; 93.4% in [4]; 67.6% in test [5]; 53.9% in test [6]; 100% in test [7]. Besides, the growth was 83% in test [10], 28.7% in [8] and 25.4% in test [9].
`Cc1c(O)ccc(SC#N)c1C`: the growth was 103% in [1]; 121% in test [2]; 95.3% in test [3]; 107% in [5]; 103% in test [6]; 98.5% in [7]. The growth in [10] is 127%; in [8] it was 30.7%; in [9], 97.5%.
With `Nc1nc2ncc(CNc3ccc(C(=O)NC(CCC(=O)NC(CCC(=O)NC(CCC(=O)NC(CCC(=O)NC(CCC(=O)O)C(=O)O)C(=O)O)C(=O)O)C(=O)O)C(=O)O)cc3)nc2c(=O)[nH]1` (centres undefined), the growth is 118% in test [1]; 95.9% in test [2]; 101% in [3]; 119% in test [5]; 110% in [6]; 89.7% in [7]. For the same compound, the growth in test [10] was 116%; in test [8], 102%; in test [9], 107%.
With `Cc1cc(=O)oc2cc(O)cc(O)c12`, the growth is 107% in test [1]; 99.3% in test [2]; 83.5% in [4]; 97.8% in test [5]; 102% in [6]; 94.6% in [7]. The growth in [10] was 117%; in test [8], 107%; in test [9] it was 99.8%.
Regarding `COc1c(C)c2c(c(O)c1C/C=C(\C)CCC(=O)O)C(=O)OC2`, the growth in test [1] was 43.8%; in [2], 48.2%; in test [3] it was 34.4%; in test [4], 27.9%; in test [5], 42%; in [7], 6.69% (active). Further, the values for the growth in [10], in [8] and in test [9] were 61.7%, 26.1% and 25.9%, respectively.
In the case of `CCCCCCCCC(=O)OCCCC(CCC(CCC1CCCO1)OC(=O)CCCCCCCC)OC(=O)CCCCCCCC` (centres undefined), the growth in test [1] is 103%; in [2], 94.1%; in test [3] it was 92.9%; in test [5], 87.9%; in [6], 107%; in [7], 93.3%. Moreover, the growth was 110% in [10], 87.6% in test [8] and 117% in test [9].
As to `COc1ccc2c(c1OC)OCC(CN(C)C)C2=O` (centres undefined), the growth in [1] was 112%; in [2], 99.4%; in [4] it was -72.5% (active); in [5], 90.7%; in test [6] it was 54.2%; in test [7], 94.4%. The results for the growth in test [10], in [8] and in [9] were 104%, 60% and 61.1%, respectively.
As to `COc1cc(NC(=O)C2=C(C)NC(C)=C(C(=O)Nc3cc(OC)c(Cl)cc3OC)C2c2cccc([N+](=O)[O-])c2)c(OC)cc1Cl`, the growth is 10.2% in test [1]; 28.7% in [2]; 32.2% in test [3]; 70.6% in [5]; 29.2% in test [6]; 21.4% in test [7]. Besides, the growth in [10] was 75.3%; in test [8], 12.3%; in test [9] it was 10.3%.
